Screening results deposited in PubChem by several laboratories.
Cav32 inh: inhibitors of human Cav3.2 T-type calcium channel; O95180; AID 449739; Cav3.2-expressing cells, Fluo-4 calcium fluorescence FDSS; hits give low values; actives 4% (n = 100,000); B-score at 10 µM;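 active = single-dose well whose peak fluorescence ratio is a statistical outlier from its plate by either plate-standardised score or position-corrected B-score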
CYP2C9 act: CYP2C9 (human) activation; P11712; recombinant CYP2C9, luciferin-H conversion, luminescence; hits give high values; factor 1 = untreated enzyme, 0 = blocked; activation factor at 5 µM; actives 1.4% (n = 96,000); AID 1024;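 active = activation factor of 2 or more for CYP2C9 at a 5 µM dose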
CYP2C9 inh: inhibitors of human CYP2C9; P11712; CYP2C9 Supersomes, luciferin-H conversion, luminescence; inhibition, % at 5 µM; actives 20% (n = 96,000); AID 777;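 active = blocking of liver enzyme CYP2C9 beyond about 50% at 5 µM, limit read from the data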
CYP2C19 act: increases human CYP2C19 enzyme activity. P33261. recombinant CYP2C19, luciferin-H EGE luminescence; hits give high values; 0 = fully inhibited enzyme, 1 = untreated enzyme. activation factor at 5 µM. 96,000 tested, under 10 active. AID 1025;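 active = activation factor of at least 2 at 5 µM in the primary screen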
CYP2C19 inh: inhibitors of human CYP2C19; CYP2C19 Supersomes, luciferin-H EGE luminescence, 30 min; inhibition, % at 5 µM; P33261; actives 21% (n = 96,000); AID 778;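 active = CYP2C19 inhibition above a set limit at 5 µM in the primary screen, cut at about 50% in these data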
Large screens that a line does not name were inactive. Most compounds without a hit are left out; they make up all but 27% or so of the library.

CC(=O)Nc1ccc(S(=O)(=O)Nc2nc3ccccc3nc2Sc2nncn2C)cc1	none
Brc1cccc(CN2CCCCCCC2)c1	CYP2C19 inh 77
COc1cccc(CSc2nnc(-c3ccc(F)cc3)o2)c1	none
CC(=O)c1cc2c(cc1NC(=O)Nc1cccc(Cl)c1)OCCO2	none
O=C(c1ccc(Cl)c(S(=O)(=O)NCc2ccco2)c1)N1CCN(c2ccc(F)cc2)CC1	none
CCOC(=O)CN1C(=O)N[C@@H](c2cccc(F)c2)C(C(=O)OC)=C1C	none (no result: CYP2C9 act, CYP2C9 inh, CYP2C19 act, CYP2C19 inh)
Cc1c(NS(=O)(=O)c2ccc3[nH]c(=O)[nH]c3c2)c(=O)n(-c2ccccc2)n1C	none
Cn1c(=O)cc(SCC(=O)NCC2CCCO2)c2ccccc21 (stereo not given)	CYP2C9 act 2.1
CCOc1ccc(C(=O)/C=C/c2ccccc2C(F)(F)F)cc1	none
CSc1nncc(=O)[nH]1	none
COc1ccc(S(=O)(=O)N(C)CC(=O)Nc2ccccc2OC)cc1C	CYP2C19 inh 93.2
CCOc1ccc(C2CC(c3ccc(CC)cc3)Nc3nc(N)nn32)cc1 (stereo not given)	none
O=C(OCC(=O)N1CCN(C(=O)c2ccco2)CC1)c1ccc(S(=O)(=O)N2CCCCC2)cc1	CYP2C9 inh 59.7
O=S(=O)(NCC1CCCO1)c1ccc2oc3ccc(S(=O)(=O)NCC4CCCO4)cc3c2c1 (stereo not given)	CYP2C9 inh 52.5
Nc1nc2n(n1)C(c1ccccc1)CC(c1ccc(F)cc1)N2 (stereo not given)	CYP2C9 inh 93, CYP2C19 inh 98
CC[C@H](C)[C@@H](NC(=O)O[C@@H]1C(=O)c2cc(Br)ccc2O[C@H]1c1ccc2c(c1)OCO2)C(=O)OC	none (no result: CYP2C9 act, CYP2C9 inh, CYP2C19 act, CYP2C19 inh)
Cc1cc(NC(=O)CSc2nnc3c(C)cc4cc(C)c(C)cc4n23)no1	none
COc1ccc2c(c1)c(=O)oc1cc(O)ccc12	none (no result: CYP2C9 act, CYP2C9 inh, CYP2C19 act, CYP2C19 inh)
C=CCOc1cccc(C2C(C(=O)c3ccc(C)o3)=C(O)C(=O)N2Cc2ccncc2)c1 (stereo not given)	CYP2C9 inh 61.8
COc1ccccc1NC(=O)c1ccc(NS(=O)(=O)c2c(C)noc2C)cc1	none
C=CCOC(=O)Nc1c(C(=O)OC)[nH]c2ccc(Cl)cc12	none (no result: Cav32 inh)
CCOC(=O)CSCC(=O)Nc1c(C(=O)C2CC2)oc2ccccc12	Cav32 inh -4.69 (no result: CYP2C9 act, CYP2C9 inh, CYP2C19 act, CYP2C19 inh)
CCN1C(=O)c2cccc3c(NC(=O)c4ccc(OC)c(OC)c4)ccc1c23	CYP2C9 inh 66.1, CYP2C19 inh 55.8
O=C(CSc1nnc(Cn2c(=O)sc3ccccc32)n1-c1ccccc1)Nc1nccs1	CYP2C9 inh 68
Cc1cc(S(=O)(=O)N2CCCC2C(=O)N2CCOCC2)c(C)cc1Cl (stereo not given)	CYP2C9 act 3, CYP2C19 inh 63
Nc1nc(-c2cccnc2)nn1C(=O)CCc1ccccc1	none (no result: CYP2C9 act, CYP2C9 inh, CYP2C19 act, CYP2C19 inh)
CC(C)CC(=O)Nc1nc(=S)ss1	Cav32 inh -5.6, CYP2C9 inh 69
Cc1ccc(NC(=O)CN(C)C(=O)CCCN2C(=O)c3ccccc3C2=O)cc1	none
C/C=C1\COC(C(=O)NCc2ccncc2)(C(F)(F)F)C=C1C=C1CCCCC1 (stereo not given)	none (no result: CYP2C9 act, CYP2C9 inh, CYP2C19 act, CYP2C19 inh)
CC(C)(C)C(=O)C(Cc1ccccc1)n1cncn1 (stereo not given)	CYP2C9 inh 56.0
CC(/C=N/Nc1nnc2c(n1)[nH]c1ccccc12)=C\c1ccco1	CYP2C19 inh 79.9
CCSc1nc(C)cc(Oc2ccc(=O)n(C)n2)n1	none (no result: Cav32 inh)
C=C(C)Cn1c(NCCOC)nc2c1c(=O)[nH]c(=O)n2C	none (no result: CYP2C9 act, CYP2C9 inh, CYP2C19 act, CYP2C19 inh)
COc1cc(-n2nc(C)c3c2OC(N)=C(C#N)C3c2ccccc2)c(Cl)c(Br)c1O (stereo not given)	CYP2C9 inh 98.9, CYP2C19 inh 98.7
Cc1nc(-c2ccc(Cl)cc2)sc1C1(C)CC(c2ccc(C#N)cc2)=NO1 (stereo not given)	none (no result: CYP2C9 act, CYP2C9 inh, CYP2C19 act, CYP2C19 inh)
O=C(COc1cc(Cl)c(Cl)cc1Cl)Nn1cnnc1	CYP2C9 inh 82, CYP2C19 inh 96 (no result: Cav32 inh)
COc1ccccc1CNc1cc(CSc2ccc(Cl)cc2)nc(C)n1	CYP2C9 inh 94, CYP2C19 inh 91
COc1ccc(OC)c2sc(NC(=O)c3ccc(S(=O)(=O)N4CCOCC4)cc3)nc12	none
COc1cccc(C2C(C#N)=C(N)OC3=C2C(=O)CC(c2ccco2)C3)c1OCc1ccc(F)cc1 (stereo not given)	CYP2C9 inh 89, CYP2C19 inh 80
O=C(NCCC1=CCCCC1)C1CCCN(S(=O)(=O)c2cccnc2)C1 (stereo not given)	CYP2C9 inh 54, CYP2C19 inh 58
CCCCC(=O)Nc1ccc(C(=O)N2CCN(C)CC2)cc1	none (no result: Cav32 inh)
Cc1ccc2[nH]c(C(=O)O)c(NC(=O)CN3CCN(c4cccc(C)c4C)CC3)c2c1	Cav32 inh -4.95, CYP2C9 inh 82.7
COc1cccc(N2[C@@H](CC(C)=O)c3ccc(/C=C/C(C)=O)cc3S2(=O)=O)c1	none (no result: CYP2C9 act, CYP2C9 inh, CYP2C19 act, CYP2C19 inh)
O=C(CSc1nnc(C2COc3ccccc3O2)o1)N1CCOCC1 (stereo not given)	none
Cc1nn(CC2CCCCC2)c(N)c1-c1ccccc1	CYP2C9 inh 92, CYP2C19 inh 98
CC(=O)Nc1ccc2oc(-c3ccccc3Br)nc2c1	CYP2C9 inh 73 (no result: Cav32 inh)
CC1CCN(S(=O)(=O)c2ccc3ccccc3c2)CC1	CYP2C9 act 2.7, CYP2C19 inh 83
COc1ccc(/C=N/NC(=O)c2ccccc2Cl)cc1CSc1nc2ccccc2s1	CYP2C9 inh 81.5, CYP2C19 inh 51.2
CNC(=S)N(Cc1ccc2c(c1)OCO2)C1CC(=O)N(c2ccc(F)cc2)C1=O (stereo not given)	Cav32 inh -4, CYP2C9 inh 76, CYP2C19 inh 92
COc1cccc(OC)c1C(=O)N1CCN(Cc2ccncc2)CC1	CYP2C9 inh 63, CYP2C19 inh 78
CCCC(=O)Nc1cccc(NC(=O)c2ccc3c(c2)OCCO3)c1	CYP2C19 inh 59
CCC(c1nnnn1CCc1ccccc1)N1CCN(c2ccc(OC)cc2)CC1 (stereo not given)	none
COc1ccc(CNC(=O)C2CCCN2S(=O)(=O)c2ccccc2)cc1 (stereo not given)	CYP2C19 inh 76.8
Cn1c(=O)c2c(SCc3c(F)cccc3Cl)nc(CC(C)(C)C)nc2n(C)c1=O	none
COc1ccccc1-c1cc(-c2cc(Cl)ccc2O)n[nH]1	none (no result: Cav32 inh)
Cc1occc1-c1nnc(SCC(=O)c2ccccc2)n1CC1CCCO1 (stereo not given)	none
COCc1[nH]nc2c1C(c1ccccc1F)C(C#N)=C(N)O2 (stereo not given)	none
CCCn1c(=O)c2ccccc2n2c(SCCOc3ccccc3F)nnc12	CYP2C19 inh 55.8
CCOc1ccc(OCC)c(S(=O)(=O)NCCCN2CCOCC2)c1	none (no result: CYP2C9 act, CYP2C9 inh, CYP2C19 act, CYP2C19 inh)
O=C1CC(c2ccc(F)cc2)CC(O)=C1C=NCCN1CCN(C(=O)Nc2ccccc2)CC1 (stereo not given)	Cav32 inh -4.2, CYP2C9 inh 54, CYP2C19 inh 77
CN(CC(=O)NCc1ccncc1)S(=O)(=O)c1ccc(F)cc1	CYP2C9 inh 82.3, CYP2C19 inh 90.8
COc1ccc(NS(=O)(=O)c2cccc3nsnc23)cc1OC	CYP2C19 inh 82.2
CCn1c(O)c(C=NCc2cccs2)c(=O)n(CC)c1=S	CYP2C9 inh 83
